ChEMBL document CHEMBL1157539, “Thousands of chemical starting points for antimalarial lead identification” (Nature, 2010)

Key:
Assay type in all cases: functional
Plasmodium falciparum [1] = test: GSK_TCMDC: Inhibition of Plasmodium falciparum 3D7 in whole red blood cells, using parasite LDH activity as an index of growth. Test compounds present at 2uM
Plasmodium falciparum [2] = test: GSK_TCMDC: Inhibition of Plasmodium falciparum Dd2 in whole red blood cells, using parasite LDH activity as an index of growth. Test compounds present at 2uM
HepG2 = test: GSK_TCMDC: Percent inhibition of human HepG2 cell line. Test compounds present at 10uM.

SMILES	Inhibition (Plasmodium falciparum [1]) [%]	Inhibition (Plasmodium falciparum [2]) [%]	Inhibition (HepG2) [%]
COC(=O)c1ccc(CCC(C)NCC(O)c2cccc(Cl)c2)cc1.Cl (centres undefined)	100	94	0
CN1CCCC1CCNCc1ccc(-c2ccc(CNCCc3ccccc3)cn2)cc1.O=C(O)C(F)(F)F (centres undefined)	100	99	25
CN(C)CCOc1cc(NC(=O)Nc2ccc(Cl)cc2C(F)(F)F)ccc1I	96	16	0
CCNc1cc(C)nc(Nc2ccc(NC(=O)c3c(F)cccc3Cl)cc2)n1	100	89	49
C#CCNC(=O)c1ccc(-c2ccnc(Nc3cccc(CCCN4CCOCC4)c3)n2)s1	82	45	54
CN1CCN(c2ccnc3ccc(NC(=O)Nc4ccccc4Br)cc23)CC1.Cl	100	95	4
COc1ccc(NC2=C(c3ccccc3)C(=O)c3ccccc32)cn1	96	84	0
CC(C)c1ccc(-c2noc(SCC(=O)N3CCCCC3C)n2)cc1 (centres undefined)	92	92	21
Cc1cccc2nc(-c3ccc(-c4ccc(CNCc5cccc(N)c5)cc4)s3)[nH]c12.O=C(O)C(F)(F)F	100	78	10
CCCCCCSc1nnc(COc2cccc3ccccc23)n1-c1ccc(OC)cc1	99	100	19
CN(C)Cc1cccc(-c2ccc3ccnc(N)c3c2)c1	99	74	21
Cc1cccc2nc(-c3cccc(-c4cccc(NC(=O)c5cncn5C)c4)c3)[nH]c12	100	91	0
COc1cccc(CNCC(C)(C)c2nc(-c3ccc(Cl)c(O)c3)c(-c3ccncc3)[nH]2)c1.Cl	100	98	74
Nc1nc(-c2ccccn2)nc(-n2nc(-c3cccc(C(F)(F)F)c3)cc2N)n1.O=C(O)C(F)(F)F	87	74	14
CC(=O)N(C)c1cccc(C(=O)Nc2ccc(-c3cccc(-c4nc5cc(C(F)(F)F)ccc5[nH]4)c3)cc2)c1	94	10	79
Nc1ccc2nc(C=Cc3ccc(Cl)cc3)[nH]c2c1	91	83	19
O=C(O)C(F)(F)F.Oc1ccc(CCNc2nc(NCc3cccc(OCc4cccc(F)c4)c3)nc(N3CCNCC3)n2)cc1	86	0	27
CN1CCN(Cc2cc3cc(NC(=O)/C=C/c4ccc(Cl)cc4)ccc3s2)CC1.Cl	100	20	51
O=C(O)C(F)(F)F.O=c1cc(N2CCNCC2)c(Cl)nn1Cc1ccc(NS(=O)(=O)c2ccc(Oc3ccccc3)cc2)cc1	100	0	3
COc1ccccc1CNC(=O)c1nn(-c2ccc(Cl)cc2)c(=O)c2ccccc12	100	80	0
Cl.N#Cc1ccc2c(c1)CCN(CCC1CCC(NC(=O)/C=C/c3cc(Br)cs3)CC1)CC2 (centres undefined)	93	1	3

SMILES	Inhibition (Plasmodium falciparum [1]) [%]	Inhibition (Plasmodium falciparum [2]) [%]	Inhibition (HepG2) [%]
FC(F)(F)c1ccc2[nH]ccc(=NN=Cc3ccccc3Cl)c2c1	100	83	0
CCC(C)(C)c1ccc(OCC(O)CN2CCCCC2)c(C(C)(C)CC)c1 (centres undefined)	91	26	14
Cc1cccc2nc(-c3ccc(-c4ccc(NC(=O)C(C)CN(C)C)cc4)cc3)[nH]c12 (centres undefined)	99	99	18
CCC[C@@H]([C@@H](CC1CCCCC1)C(=O)N[C@H](C(=O)Nc1nccs1)C(C)(C)SCCNC(=O)OCC)N(O)C=O	99	98	45
COc1ccc2ncc(Cl)c(NCC3(O)CCC(NCc4ccc5c(n4)NC(=O)CS5)CC3)c2n1.Cl (centres undefined)	96	31	39
COc1ccc(NC(=O)[C@H](CC(C)C)Nc2cc(C)nc(NCC3CCCCC3)n2)cc1.O=C(O)C(F)(F)F	100	92	7
CCCCCC(C)c1cc(O)c2c(c1)OC(C)(C)C=C2C1=CCN(Cc2ccccc2)CC1 (centres undefined)	96	96	13
CN1CCN(c2nsc3ccc(-c4ccc(NC(=O)Nc5ccccc5)cc4)cc23)CC1.O=C(O)C(F)(F)F	100	98	38
Cc1cc(NCCc2ccccc2)nc(NC(=N)Nc2ccccc2Cl)n1	100	7	20
Cc1cc(C2CCN(CCCCNC(=O)c3ccc(-c4ccc(C#N)cc4)cc3)CC2)c(C)cc1O	96	96	27
NCC1CCCN1Cc1cccc(-c2ccc(-c3nc4cc(C(F)(F)F)ccc4[nH]3)s2)c1.O=C(O)C(F)(F)F (centres undefined)	100	96	17
CN1CCC(c2csc3ccc(NC(=O)Nc4ccc(-c5ccncc5)c5ccccc45)cc23)CC1	98	71	8
Cc1ccc(C)c2c1[nH]c1ccc(C3=NCCN3)cc12.Cl	100	0	29
O=C(/C=C/c1ccc(Cl)c(Cl)c1)NCCCCCN1CCN(C(=O)Nc2ccc(Cl)c(C(F)(F)F)c2)CC1	100	0	22
COc1ccc(C(=O)Nc2ccc(-c3ccc([N+](=O)[O-])cc3)cc2)cc1CCCN(C)C.Cl	98	9	20
COc1ccc(/C=C/C(=O)Nc2ccc(-c3ccncc3)cc2)cc1CCCN(C)C.O=C(O)/C=C\C(=O)O	100	86	3
c1ccc(C(c2ccccc2)N2CCN(C(c3cccnc3)c3nnnn3C3CCCC3)CC2)cc1 (centres undefined)	83	59	4
O=C(NC1CCN(Cc2ccccc2)CC1)c1ccc2c(=O)n(Cc3ccc(Cl)cc3)c(=S)[nH]c2c1	100	100	16
CCCCN(CCCC)CCCCNc1c2ccccc2nc2ccccc12.Cl	100	100	36
c1ccc(Oc2ccc(Nc3ccnc4cc(-c5ccc(CN6CCCCC6)o5)ccc34)cc2)nc1	100	100	18
Cl.Clc1ccc(OCCC2CCN(CCCCCCN3CCCCC3)CC2)cc1Cl	97	36	86

SMILES	Inhibition (Plasmodium falciparum [1]) [%]	Inhibition (Plasmodium falciparum [2]) [%]	Inhibition (HepG2) [%]
O=C(NC1CC1)c1cnc(N2CCC(Cc3ccccc3)CC2)c(Cl)c1.O=C(O)C(F)(F)F	96	96	10
Cc1noc(C)c1-c1ccc2c(Nc3nccc4ccccc34)c(C(N)=O)cnc2c1	100	99	100
CC(=O)Nc1cc(C(=O)Nc2cccc(-c3csc(-c4nc5ccccc5[nH]4)c3)c2)ccc1C	94	66	31
CCn1cc(CN2C(=O)C(c3ccccc3)(c3ccccc3)N=C2N)cn1.O=CO	95	60	7
COc1ccc(CNc2nc(Nc3cccc(C#N)c3)nc(Nc3cccc(C#N)c3)n2)cc1Cl	100	83	0
COc1cccc(NC(=O)Cn2c(C)c(C#N)c3ccccc32)c1	100	100	16
COc1cccc(-c2cnc(-c3ccncc3)nc2C2CCN(Cc3ccc(NC(C)=O)cc3)CC2)c1	89	0	17
CN(C)C(CNc1ncnc2cc(Cl)ccc12)Cc1ccccc1 (centres undefined)	96	88	13
CCCCc1ccc(C(=O)Nc2ccc3nc(N4CCN(CC)CC4)cc(C)c3c2)cc1	91	13	32
CC(C)CN(c1nc(C(=O)NNC(=O)[C@H](CC2CC2)NC(=O)c2cc3cc(OCCN(C)C)ccc3o2)cs1)C1CC1	87	97	0
NCCCN(Cc1ccc(Cl)c(Cl)c1)C(=O)Nc1ccc(Cl)c(Cl)c1	93	41	100
Cc1cc(NC(=O)NCCN2CCC(NS(=O)(=O)c3cccc(Br)c3)C2)c2ccccc2n1.O=C(O)C(F)(F)F (centres undefined)	99	58	0
O=C(NCC1CCC(CNCCCc2ccccc2)CC1)Nc1ccc(Cl)c(Cl)c1 (centres undefined)	99	2	26
CC(NCCC1CCC(NC(=O)N[C@H](C)C(O)(c2ccccc2)c2ccccc2)CC1)c1cccc2ccccc12 (some centres undefined)	86	58	43
O=C(/C=C/c1ccc([N+](=O)[O-])cc1)N1CCC(NS(=O)(=O)c2ccc(Br)cc2)CC1	93	5	0
CC1CN(Cc2ccccc2)CCN1c1ccc(NC(=O)c2ccc(F)cc2)cc1.O=C(O)C(F)(F)F (centres undefined)	87	89	0
CCN1CCCC1CNC(=O)c1cc2c(-c3ccc(Cl)cc3)nn(C)c2s1 (centres undefined)	96	20	27
CCN(CC)CCCC(C)Nc1c(-c2ccc(C)cc2)cnc2ccccc12 (centres undefined)	85	65	8
CC(=O)Nc1ccc(CN2CCC(NC(=O)c3ccc(-c4ccc(N(C)C)cc4)s3)CC2)cc1.O=C(O)C(F)(F)F	100	57	20
COc1ccc(C=NN=c2c3ccccc3[nH]c3ccccc23)c2ccccc12	82	23	9
CC(=O)Nc1ccc(S(=O)(=O)N2CCN(c3nc(NC4CCCC4)c4ccccc4n3)CC2)cc1	88	2	7
